Data reported in PubChem BioAssay (NCATS).
Records with an inconclusive call do not appear. Active and inactive are the calls of the source. The call rests on the fitted dose curve; tested in HEK293 reporter line.

assay: qHTS for Inhibitors of the Functional Ribonucleoprotein Complex (vRNP) of Lymphocytic Choriomeningitis Arenaviruses (LCMV): Viability assay - alamar blue signal for LCMV Primary Screen (AID 1347085); details: alamar blue viability counter-screen, LCMV vRNP screen cells; series mostly up to 57.5 µM; activity change, negative = lower viability: at the top concentration; further: nearly all actives have a fitted effect of over 80% in size
On the % scale 0 is the no-effect control and ±100 the full control effect; potency means the concentration at half of the fitted maximal effect.

| Structure (SMILES) | activity change, negative = lower viability | Potency |
| --- | --- | --- |
| C[C@]12O[C@H](C[C@@]1(O)C(=O)O)n1c3ccccc3c3c4c(c5c6ccccc6n2c5c31)CNC4=O | 6.16% [at 5.82 µM] (inactive) | – |
| CC(C)=CCC/C(C)=C/CC/C(C)=C/CCC1(C)CCc2cc(O)ccc2O1 (stereo not drawn) | 8.45% (inactive) | – |
| C=O | -1.24% [at 115 µM] (inactive) | – |
| CC(C)(O)c1cc2nc(-c3cnc(N)nc3)nc(N3CCOCC3)c2s1 | – | 0.769 µM (active) |
| O=C1C=CC[C@H](/C=C/C[C@@H](O)C[C@H](O)CCc2ccccc2)O1 | -7.82% (inactive) | – |
| O=C1CCCCCCCCCCCCCCO1 | 25.4% [at 115 µM] (inactive) | – |
| NC(=O)NCCCC(=O)O | 12.2% (inactive) | – |
| COc1cc2c(=O)c(-c3ccc(O)cc3)coc2cc1OC1OC(CO)C(O)C(O)C1O (stereo not drawn) | -0.789% (inactive) | – |
| CNc1nc(-c2ccc3c(N)n[nH]c3c2)cc(N2C[C@@H](C(=O)NC3CCCCC3)CC[C@@H]2C)n1 | – | 38.5 µM (active) |
| COC(=O)c1ccc(N2CC3CNC(=O)C2(C(=O)OC)N3C)cc1 (stereo not drawn) | 12.6% (inactive) | – |
| CCCC1CCC(=O)O1 (stereo not drawn) | 12.1% [at 115 µM] (inactive) | – |
| O=C(O)CCCCCCCCCC(=O)O | -21.2% [at 115 µM] (inactive) | – |
| Cn1cc(C=C2C(=O)Nc3cccnc32)c2ccccc21 | 16.4% (inactive) | – |
| CC1OC(Oc2ccc3ccc(=O)oc3c2-c2c(O)ccc3cc(Oc4ccc5ccc(=O)oc5c4)c(=O)oc23)C(O)C(O)C1O (stereo not drawn) | -23.8% (inactive) | – |
| CCCCCCCCCCCCCCCCCC(=O)NCC(COP(=O)([O-])OCC[N+](C)(C)C)OCC (stereo not drawn) | 12% (inactive) | – |
| COc1ccc2c(c1)c(=O)cc(-c1ccccc1)n2C | -11.1% (inactive) | – |
| C[C@H]1CCC2[C@](C)(CO)[C@@H](O)CC[C@]2(C)[C@@]12CCC(CO)(CCO)O2 (stereo partly drawn) | 1.15% (inactive) | – |
| CCCCC[C@H](O)C=C[C@H]1[C@H](O)CC(=O)[C@H]1CCCCCCC(=O)O | -1.37% (inactive) | – |
